Results as given in PubChem BioAssay AID624429 (Broad Institute, 2012).
Results with a measured potency or affinity are listed apart. Calls of active or inactive are those of the source.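 The calls were made as follows: active = viability loss with a fitted half-maximal dose at or below twice the top valid dose, in every repeat test; inconclusive = repeat tests disagree, or a flat partial loss, or a poor fit; inactive = all tests inactive, including signal rising instead of falling.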

Experiment: cytotoxicity in melanoma parental cells – cell-based, CellTiter-Glo, dry powder, set 6, MITF inhibitor project, dose response (AID 624429)

For NC1=C(NS(=O)(=O)c2ccc(Br)s2)C(=O)c2ccccc2C1=O, the outcome was “inactive”.
